High-throughput results (PubChem BioAssay)
HP1b chromo inh = HTS for Inhibitors of HP1-beta Chromodomain Interactions with Methylated Histone Tails; 390,000 tested, 0.56% active; AlphaScreen HP1-beta / biotin-H3K9me3 peptide binding; Chromobox protein homolog 1 (Homo sapiens), P83916; Potency, µM (titrated, usually from 114 µM), for the others: top-dose activity change, negative = inhibition, hits mostly inhibitors; also: nearly all actives have a fitted effect of over 70% in size
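Compound inhibition of the preformed complex between 50 nM HP1-beta and 50 nM biotinylated H3K9me3 peptide was read by AlphaScreen. Buffer was PBS pH 7.4 with 0.01% Tween-20. Incubations ran 30 min at room temperature, with 10 ug/mL donor/acceptor beads.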
PLK1 PBD block = qHTS for Inhibitors of PLK1-PDB (polo-like kinase 1 - polo-box domain): Primary Screen; Plk1 PBD binding of FITC phosphopeptide, fluorescence polarization; Potency, µM, for the others: max response, negative = inhibition, actives largely listed as inhibitors; Serine/threonine-protein kinase PLK1 (Homo sapiens), P53350; 360,000 tested, 2.8% active; also: series mostly up to about 57 µM; % is scaled to controls: 0 for no effect and ±100 for the full control effect; nearly all actives have a fitted effect of over 65% in size
JMJD2A Tudor inh = qHTS Assay for Inhibitors of JMJD2A-Tudor Domain; Lysine-specific demethylase 4A (Homo sapiens), O75164; AlphaScreen JMJD2A-Tudor / H3K4me3 peptide binding; Potency, µM (doses to about 114 µM), for the others: at the highest dose activity change, negative = inhibition, actives largely listed as inhibitors; 390,000 tested, 4.4% active; AID 504339, 2011; also: % is scaled to controls: 0 for no effect and ±100 for the full control effect; nearly all actives have a fitted effect of over 50% in size
Sfp PPTase inh = qHTS Assay for Inhibitors of Bacillus subtilis Sfp phosphopantetheinyl transferase (PPTase). 4'-phosphopantetheinyl transferase ffp (Bacillus subtilis), Q9F4F7. Biochemical Sfp PPTase activity, qHTS. Potency, µM, without a hit: largest response in the series, negative = inhibition, hits mostly inhibitors. 310,000 tested, 3.5% active;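 also: the enzyme is Sfp with the accession as filed and its product quenches rhodamine fluorescence; 0% = enzyme reaction without inhibitor and -100% = no enzyme wells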
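Sfp 15 nM + cpd, 15 min RT; start w/ rhodamine-CoA 5 uM, BHQ-2-YbbR 12.5 uM (final); 50 mM Hepes pH 7.6, 10 mM MgCl2, 0.01% NP-40, 0.01% BSA; read 525/598 nm at 0 and 30 min.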
BAZ2B block = qHTS Assay for Inhibitors of BAZ2B | Bromodomain adjacent to zinc finger domain protein 2B (Homo sapiens), Q9UIF8 | AlphaScreen BAZ2B-H3K14Ac peptide displacement | Potency, µM (highest dose often 114 µM), without a hit: at the top dose activity change, negative = inhibition, hits mostly inhibitors | 360,000 tested, 4.4% active; also: % is scaled to controls: 0 for no effect and ±100 for the full control effect; nearly all actives have a fitted effect of over 60% in size
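AlphaScreen displacement of biotin-H3(5-23)K14Ac peptide (50 nM final) from BAZ2B (50 nM final) in PBS pH 7.4, 0.01% Tween-20; complex preformed 30 min RT, then compounds (top 110 uM) 30 min RT, beads 20 min dark.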
G9a block = qHTS Assay for Inhibitors of Histone Lysine Methyltransferase G9a | G9a H3K9 monomethylation, AlphaScreen, 2 h | AID 504332, 2011 | Potency, µM (highest dose often 102 µM), without a hit: at the highest dose activity, negative = inhibition, hits mostly inhibitors | 350,000 tested, 8.8% active; also: % is scaled to controls: 0 for no effect and ±100 for the full control effect; nearly all actives have a fitted effect of over 75% in size
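Signal arises when biotinylated H3K9 peptide, once monomethylated, bridges streptavidin donor and antibody-captured acceptor beads. Enzyme at 20 nM was preincubated 15 min with test compounds; peptide 500 nM and SAM 20 uM then reacted for 2 h.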
TbPYK confirm = qHTS of Trypanosoma Brucei Inhibitors: Confirmatory Assay for Cherry-picked Compounds; 890 tested, 67% active; recombinant TbPYK, Kinase-Glo ATP luminescence; Potency, µM (highest dose often 76.9 µM), for inactives: top-dose activity change, negative = inhibition, actives largely listed as inhibitors; shares compounds with PLK1 PBD block; also: % is scaled to controls: 0 for no effect and ±100 for the full control effect; nearly all actives have a fitted effect of over 70% in size
TbPYK orthogonal = qHTS of Trypanosoma Brucei Inhibitors: Orthogonal Assay for Cherry-picked Compounds; shares compounds with PLK1 PBD block; 890 tested, 62% active; Potency, µM (top dose mostly 76.9 µM), for inactives: at the highest dose activity change, negative = inhibition, actives largely listed as inhibitors; recombinant TbPYK, ADP-Glo luminescence, 60 min; AID 720584, 2013; also: % is scaled to controls: 0 for no effect and ±100 for the full control effect; nearly all actives have a fitted effect of over 75% in size
Starred values were filed as active, the others as inactive; ? = inconclusive; . = no result shown; [ ] = another dose, or the depositor's remark. An excerpt weighted towards active compounds, which were near 12% of everything screened. Calls follow the shape of the dose curve; as a rule, active = well fitted curve in the direction sought with a large enough effect; inconclusive = small, poorly fitted or top-dose-only effect, or another doubt; inactive = no such curve, though single readings can be large; an effect the other way counts as inactive or inconclusive. Potency is read from the fitted curve at half-maximal effect.

SMILES	HP1b chromo inh	PLK1 PBD block	JMJD2A Tudor inh	Sfp PPTase inh	BAZ2B block	G9a block	TbPYK confirm	TbPYK orthogonal
O=C(O)C1OC(Oc2cc3oc(-c4ccccc4)cc(=O)c3c(O)c2O)C(O)C(O)C1O (stereo unspecified)	-0.8%	3.5%	20µM*	8.91µM*	-4.6%	39.8µM*	2.82µM*	2.82µM*
COc1cc(N=c2ssnc2Cl)cc(OC)c1	-79.8%	1.68µM*	28.2µM*	1.78µM*	44.7µM*	?	3.98µM*	5.01µM*
COc1cc(/C=N/N=C2/NC(=O)C(CC(=O)O)S2)ccc1OCc1ccc(Cl)cc1 (stereo unspecified)	30.1%	-22.6%	-33.6%	-5.2%	?	5.6%	15.8µM*	35.5µM*
Cc1ccc(NC(=O)N2CCN(S(=O)(=O)c3ccccc3)CC2)cc1	31.7%	-5.4%	-11.3%[11.4 µM]	8.1%	-0.9%	8.6%	.	.
O=C(N/N=C/c1ccc(N2CCOCC2)o1)c1cccc(C(F)(F)F)c1	-2.0%	-7.5%	?	3.55µM*	0.8%	8.91µM*	?	35.5µM*
CCOc1ccc(-c2c(=O)n(O)c3ccccc3[n+]2[O-])cc1	4.4%	?	79.4µM*	-21.6%	56.2µM*	10.3%[2.33 µM]	?	-14.6%
CCN1C(=O)/C(=C/C=C2\C=CN(CC)c3ccccc32)SC1=S	3.55µM*	-9.8%	?	44.7µM*	2µM*	8.91µM*	22.4µM*	?
O=[N+]([O-])c1cc2no[n+]([O-])c2cc1N1CCCCC1	14.1µM*	2.67µM*	44.7µM*	.	.	.	2.24µM*	3.55µM*
CCOc1ccc2ccccc2c1/C=N/NC(=O)c1ccc(C)nc1	25.8%	-3.2%	-13.4%	-11.1%	11.6%	3.7%	.	.
Cc1nc2scc(-c3ccccc3)c2c(=O)n1N=C1C=CC(=O)C=C1	8.91µM*	3.36µM*	3.16µM*	16.9%	-15.2%	5.7%	0.398µM*	0.562µM*
COc1cccc(NC(=O)CCN2CCN(c3ccccc3F)CC2)c1	28.1%	0.6%	-25.9%	11.2%	1.5%	10.0%[59 µM]	.	.
O=C(NC1CCCC1)c1cc2nc(-c3ccco3)cc(C(F)(F)F)n2n1	44.2%	-2.6%	14.0%	2.1%	3.9%	24.6%	.	.
Cc1ccc(OCC(=O)N2CCN(C(=O)CCC3CCCC3)CC2)cc1	18.6%	-0.4%	-3.6%	14.1%	9.3%	5.1%[59 µM]	.	.
COc1ccc(C2(C)NC(=O)N(CC(=O)Nc3ccc4[nH]c(=O)[nH]c4c3)C2=O)cc1 (stereo unspecified)	23.8%	-1.1%	-10.3%	.	-0.8%	-47.4%	.	.
Clc1nssc1=Nc1nncs1	?	2.38µM*	22.4µM*	.	50.1µM*	-0.3%[0.501 µM]	2µM*	5.01µM*
Cc1ccc(CCNS(=O)(=O)c2cc(-c3cc(C)no3)ccc2C)cc1	74.0%	.	10.4%	.	-3.4%	-0.2%[59 µM]	.	.
CC1(C)CC(=O)C(C(C2=C(O)CC(C)(C)CC2=O)c2ccco2)C(=O)C1 (stereo unspecified)	26.8%	5.32µM*	-21.3%[57.1 µM]	?	-30.5%	35.5µM*	12.6µM*	?
